High-throughput results as filed in PubChem.
USP17 block – inhibitors of human USP17 deubiquitinase | Ubiquitin carboxyl-terminal hydrolase 17-like protein 5 (Homo sapiens), A8MUK1 | purified USP17, Ub-rhodamine cleavage fluorescence, 3 h | inhibition, % at 50 µM | 47,000 tested, 6.5% active | AID 1645855, 2021
Target sequence (A8MUK1 whole entry, looked up): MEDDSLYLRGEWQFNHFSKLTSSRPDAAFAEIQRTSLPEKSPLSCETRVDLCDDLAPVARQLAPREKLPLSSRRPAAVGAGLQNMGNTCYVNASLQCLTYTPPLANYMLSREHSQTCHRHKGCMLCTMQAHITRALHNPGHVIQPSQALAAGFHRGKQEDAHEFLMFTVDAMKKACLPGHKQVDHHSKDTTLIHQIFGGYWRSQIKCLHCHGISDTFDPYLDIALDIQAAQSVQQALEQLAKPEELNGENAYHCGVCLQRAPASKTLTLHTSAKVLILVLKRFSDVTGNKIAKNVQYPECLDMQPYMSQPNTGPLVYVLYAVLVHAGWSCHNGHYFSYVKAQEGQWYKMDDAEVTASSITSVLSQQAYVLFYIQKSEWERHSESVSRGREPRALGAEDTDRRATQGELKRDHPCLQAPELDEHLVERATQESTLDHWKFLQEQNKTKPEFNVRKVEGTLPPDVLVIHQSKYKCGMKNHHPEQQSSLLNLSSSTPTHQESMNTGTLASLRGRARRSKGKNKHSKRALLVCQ
USP28 block – inhibitors of human USP28 deubiquitinase. AID 1645857, 2021. Ubiquitin carboxyl-terminal hydrolase 28 (Homo sapiens), Q96RU2. 47,000 tested, 3% active. purified USP28, Ub-rhodamine cleavage fluorescence, 30 min. inhibition, % at 25 µM
USP30 block – inhibitors of human USP30 deubiquitinase. purified USP30, Ub-rhodamine cleavage fluorescence. inhibition, % at 25 µM. 47,000 tested, 5.3% active
* hit, by the source's call. This is a sample that favours compounds with a hit; in the whole collection about 11% have one here. No stated cut-off is given here; in the data, active means inhibition above about 30%; inactive means the rest.

`Cc1cc(-c2cnc(C)nc2-c2ccc(CNC(=O)Cc3ccc(F)cc3)cc2)on1` gave USP17 block 8.3, USP28 block 5.4 and USP30 block -0.8.
For COc1ccc(CNC(=O)C2c3ccccc3CCN2C(=O)C2CC2)cc1OC (stereo unspecified) the results were USP17 block 6.3, USP28 block 11.5 and USP30 block 22.9.
Screening O=C(CSc1nnc2sc3ccccc3n12)NCc1ccc2c(c1)OCO2 returned USP17 block 31.7*, USP28 block -0.8 and USP30 block 19.8.
Screening Cc1ccc(N(C(=O)CCCC(=O)Nc2ccccn2)C(C(=O)NC2CCCC2)c2ccc(F)cc2)cc1C (stereo unspecified) returned USP17 block 37.2*, USP28 block 23.9 and USP30 block 37.9*.
For O=[N+]([O-])c1cc(O)cc(O)c1 the results were USP17 block -10.2, USP28 block 5.6 and USP30 block 21.9.
Screening Cc1ccc(C2c3c(-c4ccccc4O)n[nH]c3C(=O)N2Cc2ccco2)cc1 (stereo unspecified) returned USP17 block 43.7*, USP28 block 65.1* and USP30 block 45.8*.
O=C(NCc1ccccc1Cl)c1cc(S(=O)(=O)N2CCC3(CC2)OCCO3)ccc1F was read as USP17 block 4.2, USP28 block 15.8 and USP30 block 0.2.
`CCOC(=O)c1ccc(NC(=O)c2ccc(S(=O)(=O)N3CCc4ccccc4C3)cc2)cc1` gave USP17 block 32.5*, USP28 block 9.4 and USP30 block 49.6*.
For C[C@H]1[C@H](C)CCC23CC[C@]4(C)[C@@](C=CC5[C@@]6(C)CC[C@H](O)C(C)(C)[C@@H]6CC[C@]54C)(OC2=O)[C@H]13 (stereo partly specified) the results were USP17 block 50.3*, USP28 block 38.4* and USP30 block 56.2*.
Screening O=C(CCn1c(=O)c2sccc2n(CC(=O)OCc2ccccc2)c1=O)NCc1ccc2c(c1)OCO2 returned USP17 block 29.7, USP28 block 15.7 and USP30 block 52.2*.
CC(C)NC(=O)CN1CCCN(c2ncnc3cc(Cl)ccc23)CC1 was read as USP17 block 9.6, USP28 block 4.4 and USP30 block 10.1.
Screening O=C(COc1ccccc1)N1CCC2(CC1)NC(=O)N(Cc1ccc(Cl)cc1)C2=O returned USP28 block -13.6 and USP30 block -17.7.
For Cc1cc(C(=O)N2CCN(c3ccc(CN4CCC(N(C)C)CC4)cn3)CC2)n(C(C)(C)C)n1 the results were USP17 block -2.1, USP28 block -7.0 and USP30 block -11.8.
For CN(C)S(=O)(=O)c1cccc(NC(=O)c2cc(-c3cccs3)on2)c1 the results were USP17 block 18.2, USP28 block 10.7 and USP30 block 18.2.
O=C(COc1ccc(Cl)cc1Cl)Nc1noc2ccccc12 was read as USP17 block 39.5*, USP28 block -0.2 and USP30 block -13.1.
Screening NC(=O)COC(=O)c1cccnc1Nc1cccc(C(F)(F)F)c1 returned USP17 block -13.2, USP28 block 16.5 and USP30 block -44.1.
Screening CC(C(=O)Nc1ccc(F)cc1F)C1CCN(C(=O)Nc2ccccc2)CC1 (stereo unspecified) returned USP17 block -17.9, USP28 block -20.3 and USP30 block -73.9.
For O=C(Nc1ccccc1F)c1ccc(N2CCCC2)nn1 the results were USP17 block -9.6, USP28 block 12.9 and USP30 block 0.1.
`CN1CCN(c2ncc(NC(=O)Nc3ccc4c(c3)OCO4)cn2)CC1` gave USP17 block 1.5, USP28 block 15.0 and USP30 block -6.2.
For O=C(CC1SC(=O)NC1=O)Nc1cccc(C(F)(F)F)c1 (stereo unspecified) the results were USP17 block -9.5, USP28 block -18.1 and USP30 block -49.7.
`O=S(=O)(c1ccccc1)N1CCC2(CCN(Cc3cccc(F)c3)C2)C1` (stereo unspecified) gave USP17 block -0.1, USP28 block 9.4 and USP30 block 3.7.
O=C(N[C@H]1COC[C@@H]1N1CCCCC1)c1ccccc1 was read as USP17 block 4.4, USP28 block 2.5 and USP30 block 5.0.
Screening CCCOc1ccc(/C(O)=C2\C(=O)C(=O)N(CCN(C)C)C2c2ccccc2F)cc1 (stereo unspecified) returned USP17 block 10.7, USP28 block 2.8 and USP30 block -18.9.
COc1ccccc1CNC(=O)c1ccc2c(c1)N(Cc1cccc(F)c1)C(=O)c1ccccc1S2 was read as USP17 block -12.3, USP28 block -19.7 and USP30 block -114.1.
`CC(=O)c1cccc(NC(=O)c2ccc(-n3nc(C)cc3C)nn2)c1` gave USP17 block -5.7, USP28 block -4.0 and USP30 block -0.2.
Screening O=C(CCCC(=O)c1ccccc1)Nc1ccc(F)cc1Cl returned USP17 block 30.3*, USP28 block 11.4 and USP30 block 26.8.
Screening CCCNC(=O)N1CCCN(C2CCN(Cc3ccccc3)C2=O)CC1 (stereo unspecified) returned USP17 block -6.9, USP28 block 4.1 and USP30 block 16.0.
Cc1ccn2cc(-c3ccc(NC(=O)Cc4ccccc4)cc3)nc2n1 was read as USP17 block 29.6, USP28 block 16.5 and USP30 block 5.5.
COc1cccc(NC(=O)N2CCN(c3ncccc3C(F)(F)F)CC2)c1 was read as USP17 block 3.9, USP28 block 42.3* and USP30 block 10.6.
Screening COc1ccc(-c2nc(-c3ccc(=O)[nH]c3)no2)c(C)c1 returned USP17 block -45.0, USP28 block -35.7 and USP30 block -155.2.
COc1ccc(OCCCC(=O)Nc2ccccc2-c2nc3ccccc3[nH]2)cc1 was read as USP17 block -20.2, USP28 block -12.4 and USP30 block -123.0.
Screening NC(=O)Cn1c(=O)n(Cc2ccc(C(=O)NC3CCCC3)cc2)c(=O)c2ccccc21 returned USP17 block 53.1*, USP28 block 22.9 and USP30 block 28.6.
`CC(C)[C@H]1CC[C@@]2(CO2)[C@H]2C(=O)OCC(C(=O)O)=C[C@H]12` gave USP17 block 72.7*, USP28 block 71.2* and USP30 block 63.9*.
`CC(C)CNC(=O)N1CCC2(CC1)c1ncc(-c3cnn(C)c3)n1CCN2C` gave USP17 block -50.8, USP28 block 5.2 and USP30 block 8.0.
Screening COc1ccc(S(=O)(=O)N(CC(=O)NCc2ccc3c(c2)OCO3)c2ccc(F)cc2)cc1OC returned USP17 block 33.9*, USP28 block 20.5 and USP30 block 38.0*.
Cc1cc(NC(=O)CSc2ncc(-c3cccc([N+](=O)[O-])c3)n2-c2cccc(Cl)c2)no1 was read as USP17 block 9.7, USP28 block 3.8 and USP30 block 19.5.
Screening O=C(CCn1c(=O)c2ccccc2n(Cc2cccc([N+](=O)[O-])c2)c1=O)NCc1ccc2c(c1)OCO2 returned USP17 block 12.1, USP28 block 16.1 and USP30 block 29.9.
Screening CCCCCn1c(SCc2cccnc2)nc2cc(C(=O)NCc3ccco3)ccc2c1=O returned USP17 block 0.0, USP28 block 0.0 and USP30 block -3.6.
